Measurements: PubChem BioAssay (NCATS)
Results filed as inconclusive are left out. Entries that show only a call come without a potency. Active and inactive are the calls of the source. Calls come from the whole dose curve; as a rule, active = well fitted inhibition curve with a large enough effect; inconclusive = small, poorly fitted or top-dose-only effect; inactive = no such curve, though single readings can be large or run the other way.

Target: Protein phosphatase 1D (Homo sapiens) (UniProt O15297)
Sequence (O15297 whole entry, looked up): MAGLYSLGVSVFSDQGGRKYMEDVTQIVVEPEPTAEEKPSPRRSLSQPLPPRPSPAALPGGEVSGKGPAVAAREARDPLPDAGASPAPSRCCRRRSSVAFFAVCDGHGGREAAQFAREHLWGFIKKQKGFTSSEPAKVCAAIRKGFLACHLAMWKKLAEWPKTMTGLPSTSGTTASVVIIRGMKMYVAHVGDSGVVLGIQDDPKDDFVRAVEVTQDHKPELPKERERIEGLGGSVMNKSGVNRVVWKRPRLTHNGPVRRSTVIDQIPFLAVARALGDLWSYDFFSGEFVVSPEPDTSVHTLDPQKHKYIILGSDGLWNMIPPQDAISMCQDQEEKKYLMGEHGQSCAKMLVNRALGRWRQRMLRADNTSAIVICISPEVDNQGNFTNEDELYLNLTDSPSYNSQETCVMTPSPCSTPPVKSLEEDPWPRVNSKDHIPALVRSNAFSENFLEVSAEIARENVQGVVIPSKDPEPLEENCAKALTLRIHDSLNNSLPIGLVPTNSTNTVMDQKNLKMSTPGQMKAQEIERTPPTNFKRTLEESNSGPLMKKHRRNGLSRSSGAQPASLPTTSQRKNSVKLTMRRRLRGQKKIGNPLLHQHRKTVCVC
Experiment: RapidFire Mass Spectrometry qHTS Assay for Modulators of WT P53-Induced Phosphatase 1 (WIP1) (AID 1347424);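 note: amount of dephosphorylated VEPPL-S-QETFS peptide product formed by WIP1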; note: potency is the fitted concentration of half-maximal effect
Settings: WIP1 dephosphorylation of phosphopeptide, RapidFire MS; series mostly up to 63 µM
Outline: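 RapidFire mass spectrometry measured dephosphorylated peptide after 5 min room-temperature reaction of 2 uM VEPPL-pS-QETFS with 10 nM WIP1 (50 mM Tris-HCl pH 7.5, 30 mM MgCl2, 0.1 mM EGTA, BSA), following 1 hr compound preincubation; 1 uM isotope-labelled product standard.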

Row | SMILES | Potency
1 | CCCCCCCCCCCCCCCCOP(=O)([O-])OCC[N+](C)(C)C | inactive
2 | CC(=O)OCC(=O)[C@@]1(OC(C)=O)[C@@H](C)C[C@H]2[C@@H]3C[C@H](F)C4=CC(=O)C=C[C@]4(C)[C@@]3(F)[C@@H](O)C[C@@]21C | inactive
3 | Oc1ccc(Cl)cc1Sc1cc(Cl)ccc1O | 31.6 µM (active)
4 | CCCCCCc1ccc(O)cc1O | inactive
5 | CCCCC(=O)O[C@]1(C(=O)CO)CC[C@H]2[C@@H]3CCC4=CC(=O)CC[C@]4(C)[C@H]3[C@@H](O)C[C@@]21C | inactive
6 | C[C@]12CCC(=O)C=C1CC[C@H]1[C@@H]3CC[C@](O)(C(=O)CO)[C@@]3(C)C[C@H](O)[C@@]12F | inactive
7 | CN1CCC(=C2c3ccccc3Sc3ccccc32)CC1 | inactive
8 | C#C[C@]1(O)CC[C@H]2[C@@H]3CCc4cc(OC5CCCC5)ccc4[C@H]3CC[C@@]21C | inactive
9 | CCC(C(=O)OCCN(CC)CC)c1ccccc1 (configuration not stated) | inactive
10 | Cc1cccc(C)c1NC(=O)CN1CCN(CCCC(c2ccc(F)cc2)c2ccc(F)cc2)CC1 | inactive
11 | CC(Cc1cccc(C(F)(F)F)c1)NCCOC(=O)c1ccccc1 (configuration not stated) | inactive
12 | CC[N+](CC)(CCNC(=O)C(=O)NCC[N+](CC)(CC)Cc1ccccc1Cl)Cc1ccccc1Cl | inactive
13 | CC(C)(C)CC(C)(C)c1ccc(O)c(Cc2ccc(Cl)cc2Cl)c1 | inactive
14 | Cc1cccn2c(=O)c(-c3nnn[nH]3)cnc12 | inactive
15 | NCCc1ccn[nH]1 | inactive
16 | NC(CO)(CO)CO | inactive
17 | COc1cc2c(cc1OC)[C@@H]1CC(=O)[C@@H](CC(C)C)CN1CC2 | inactive
18 | NC(=O)CC[C@@H]1NC(=O)[C@H](Cc2ccccc2)NC(=O)[C@H](Cc2ccc(O)cc2)NC(=O)CCSSC[C@@H](C(=O)N2CCC[C@H]2C(=O)N[C@@H](CCCN=C(N)N)C(=O)NCC(N)=O)NC(=O)[C@H](CC(N)=O)NC1=O | inactive

Row | SMILES | Potency
19 | OC[C@@H](O)[C@@H](O[C@@H]1O[C@H](CO)[C@H](O)[C@H](O)[C@H]1O)[C@H](O)[C@@H](O)CO | inactive
20 | CC/C(=C(/CC)c1ccc(O)cc1)c1ccc(O)cc1 | 15.8 µM (active)
21 | CC(=O)OCC(=O)[C@@]1(O)[C@H](C)C[C@H]2[C@@H]3CCC4=CC(=O)C=C[C@]4(C)[C@@]3(F)[C@@H](O)C[C@@]21C | inactive
22 | Cc1c(F)c(N2CCNC(C)C2)cc2c1c(=O)c(C(=O)O)cn2C1CC1 (configuration not stated) | inactive
23 | C#C[C@]1(O)CC[C@H]2[C@@H]3CCC4=CC(=O)CC[C@@H]4[C@H]3CC[C@@]21C | inactive
24 | Nc1ccc(C(=O)O)cc1 | inactive
25 | COC(=O)C1=C(C)NC(C)=C(C(=O)O[C@@H]2CCCN(Cc3ccccc3)C2)[C@@H]1c1cccc([N+](=O)[O-])c1 | inactive
26 | O=C(CCN1CCC(c2ccccc2)C1)c1ccc2c(c1)OCCO2 (configuration not stated) | inactive
27 | CN(C(=O)CN(CCO)CC(=O)N(C)C(C)(C)Cc1ccccc1)C(C)(C)Cc1ccccc1 | inactive
28 | COC(=O)CCc1ccc(OCC(O)CNC(C)C)cc1 (configuration not stated) | inactive
29 | CC(=O)N/N=C/c1ccc([N+](=O)[O-])o1 | inactive
30 | COc1cc(-c2ccc(=O)[nH]n2)ccc1OC(F)F | inactive
31 | CN(C/C=C/c1ccccc1)Cc1cccc2ccccc12 | inactive
32 | CCCC(=O)O[C@]1(C(=O)CO)CC[C@H]2[C@@H]3CCC4=CC(=O)CC[C@]4(C)[C@H]3[C@@H](O)C[C@@]21C | inactive
33 | COc1cc(C=C2CCC/C(=C\c3ccc(O)c(OC)c3)C2=O)ccc1O | inactive
34 | O=C(OCCOCCO)c1ccccc1Nc1cccc(C(F)(F)F)c1 | inactive
35 | COc1cccc(OC)c1C(=O)N[C@@H]1C(=O)N2[C@@H]1SC(C)(C)[C@@H]2C(=O)O | inactive
36 | COc1cc(OC)cc(OC)c1 | inactive

Test system: not listed separately
Experiment: Primary qHTS for inhibitors of La Crosse Virus (LACV) - induced cell death in SH-SY5Y cells (AID 1508616);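 note: top concentration of the series differs between compounds; higher means more rescue of cells from virus-induced death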
Settings: SH-SY5Y LACV cytopathicity rescue, ATP luminescence, 6 d; series mostly up to 4.29 µM
Outline: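 Rescue of virus-induced death was read as ATPLite luminescence after 6 days at 37C, scaled between DMSO wells with LACV and without virus. Cells were SH-SY5Y, 6000/well, infected at 0.01 MOI after compound addition.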

Row | SMILES | Potency
37 | CCCCCCCCCCCCCCCCOP(=O)([O-])OCC[N+](C)(C)C | inactive
38 | CC(=O)OCC(=O)[C@@]1(OC(C)=O)[C@@H](C)C[C@H]2[C@@H]3C[C@H](F)C4=CC(=O)C=C[C@]4(C)[C@@]3(F)[C@@H](O)C[C@@]21C | inactive
39 | Oc1ccc(Cl)cc1Sc1cc(Cl)ccc1O | inactive
40 | CCCCCCc1ccc(O)cc1O | inactive
41 | CCCCC(=O)O[C@]1(C(=O)CO)CC[C@H]2[C@@H]3CCC4=CC(=O)CC[C@]4(C)[C@H]3[C@@H](O)C[C@@]21C | inactive
42 | C[C@]12CCC(=O)C=C1CC[C@H]1[C@@H]3CC[C@](O)(C(=O)CO)[C@@]3(C)C[C@H](O)[C@@]12F | inactive
43 | CN1CCC(=C2c3ccccc3Sc3ccccc32)CC1 | inactive
44 | C#C[C@]1(O)CC[C@H]2[C@@H]3CCc4cc(OC5CCCC5)ccc4[C@H]3CC[C@@]21C | inactive
45 | CCC(C(=O)OCCN(CC)CC)c1ccccc1 (configuration not stated) | inactive
46 | Cc1cccc(C)c1NC(=O)CN1CCN(CCCC(c2ccc(F)cc2)c2ccc(F)cc2)CC1 | inactive
47 | CC(Cc1cccc(C(F)(F)F)c1)NCCOC(=O)c1ccccc1 (configuration not stated) | inactive
48 | CC[N+](CC)(CCNC(=O)C(=O)NCC[N+](CC)(CC)Cc1ccccc1Cl)Cc1ccccc1Cl | inactive
49 | CC(C)(C)CC(C)(C)c1ccc(O)c(Cc2ccc(Cl)cc2Cl)c1 | inactive
50 | Cc1cccn2c(=O)c(-c3nnn[nH]3)cnc12 | inactive
51 | NCCc1ccn[nH]1 | inactive
52 | NC(CO)(CO)CO | inactive
53 | COc1cc2c(cc1OC)[C@@H]1CC(=O)[C@@H](CC(C)C)CN1CC2 | inactive
54 | NC(=O)CC[C@@H]1NC(=O)[C@H](Cc2ccccc2)NC(=O)[C@H](Cc2ccc(O)cc2)NC(=O)CCSSC[C@@H](C(=O)N2CCC[C@H]2C(=O)N[C@@H](CCCN=C(N)N)C(=O)NCC(N)=O)NC(=O)[C@H](CC(N)=O)NC1=O | inactive

Row | SMILES | Potency
55 | OC[C@@H](O)[C@@H](O[C@@H]1O[C@H](CO)[C@H](O)[C@H](O)[C@H]1O)[C@H](O)[C@@H](O)CO | inactive
56 | CC/C(=C(/CC)c1ccc(O)cc1)c1ccc(O)cc1 | inactive
57 | CC(=O)OCC(=O)[C@@]1(O)[C@H](C)C[C@H]2[C@@H]3CCC4=CC(=O)C=C[C@]4(C)[C@@]3(F)[C@@H](O)C[C@@]21C | inactive
58 | Cc1c(F)c(N2CCNC(C)C2)cc2c1c(=O)c(C(=O)O)cn2C1CC1 (configuration not stated) | inactive
59 | C#C[C@]1(O)CC[C@H]2[C@@H]3CCC4=CC(=O)CC[C@@H]4[C@H]3CC[C@@]21C | inactive
60 | Nc1ccc(C(=O)O)cc1 | inactive
61 | COC(=O)C1=C(C)NC(C)=C(C(=O)O[C@@H]2CCCN(Cc3ccccc3)C2)[C@@H]1c1cccc([N+](=O)[O-])c1 | inactive
62 | O=C(CCN1CCC(c2ccccc2)C1)c1ccc2c(c1)OCCO2 (configuration not stated) | inactive
63 | CN(C(=O)CN(CCO)CC(=O)N(C)C(C)(C)Cc1ccccc1)C(C)(C)Cc1ccccc1 | inactive
64 | COC(=O)CCc1ccc(OCC(O)CNC(C)C)cc1 (configuration not stated) | inactive
65 | CC(=O)N/N=C/c1ccc([N+](=O)[O-])o1 | inactive
66 | COc1cc(-c2ccc(=O)[nH]n2)ccc1OC(F)F | inactive
67 | CN(C/C=C/c1ccccc1)Cc1cccc2ccccc12 | inactive
68 | CCCC(=O)O[C@]1(C(=O)CO)CC[C@H]2[C@@H]3CCC4=CC(=O)CC[C@]4(C)[C@H]3[C@@H](O)C[C@@]21C | inactive
69 | COc1cc(C=C2CCC/C(=C\c3ccc(O)c(OC)c3)C2=O)ccc1O | inactive
70 | O=C(OCCOCCO)c1ccccc1Nc1cccc(C(F)(F)F)c1 | inactive
71 | COc1cccc(OC)c1C(=O)N[C@@H]1C(=O)N2[C@@H]1SC(C)(C)[C@@H]2C(=O)O | inactive
72 | COc1cc(OC)cc(OC)c1 | inactive
